We go through six molecules from PubChem BioAssay (NCATS).

The target of assay [1] is Lysosomal acid glucosylceramidase (Homo sapiens) (UniProt P04062). Nature of the assay: Glucocerebrosidase-p2 (AID 348; in the data active = potency below about 10 µM; also: potency is read from the fitted curve at half-maximal effect). The note with it: purified GBA, blue fluorogenic substrate, 40 min. In a few lines:
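Normal human glucocerebrosidase (0.2 nM) with blue fluorogenic substrate (80 uM final) in citrate/phosphate pH 5.9 with 10mM sodium taurocholate, 0.01% tween-20; 40 min RT, NaOH/glycine stop; fluorescence Ex 365/Em 440; AC50 from a titration from 0.6 nM upwards.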

Assay [2] deals with Cytochrome P450 1A2 (Homo sapiens) (UniProt P05177). Description: p450-cyp1a2 (AID 410; calls by dose curve; also: potency is read from the fitted curve at half-maximal effect). An outline of the steps:
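O-Demethylation of luciferin 6' methyl ether by human CYP1A2 is monitored as luciferase luminescence. Substrate sits at Km (100uM); enzyme is 20nM. Values are scaled to 57 uM furafylline as maximal inhibition.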

A short description of assay [3]: Stat Signaling Pathway (AID 446; active = well fitted curve in either direction with a large enough effect, not every such curve was filed as active;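 also: ME-180 cervical cancer cells given 40 pM IL-6 alongside compound; SIE-controlled beta-lactamase reporter measured as 460/530 nm FRET emission ratio; % is scaled to controls: 0 for no effect and ±100 for the full control effect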). The following applies: ME-180 SIE beta-lactamase reporter, IL-6 stimulated, 5 h; at 7.69 µM (top of the series) unless noted. In a few lines: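 Normalization used AC90 stimulation (300 pM IL-6) and AC90 inhibition (125 nM pan-JAK inhibitor at 40 pM IL-6). The underlying signal is SIE-driven beta-lactamase in ME-180 cells after 5 h IL-6 exposure with compound.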

In assay [4] the target is Glucocorticoid receptor (Homo sapiens) (UniProt P04150). Nature of the assay: GR-GFP Redistribution (AID 450;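 active = compounds whose dose series gives a full or clear partial fitted curve of increased nuclear translocation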; also: potency is read from the fitted curve at half-maximal effect). The note with it: U2OS GR-GFP nuclear translocation, laser cytometry, 2 h.
Glucocorticoid receptor (Homo sapiens), sequence (P04150 whole entry, looked up, the tested form may be a part): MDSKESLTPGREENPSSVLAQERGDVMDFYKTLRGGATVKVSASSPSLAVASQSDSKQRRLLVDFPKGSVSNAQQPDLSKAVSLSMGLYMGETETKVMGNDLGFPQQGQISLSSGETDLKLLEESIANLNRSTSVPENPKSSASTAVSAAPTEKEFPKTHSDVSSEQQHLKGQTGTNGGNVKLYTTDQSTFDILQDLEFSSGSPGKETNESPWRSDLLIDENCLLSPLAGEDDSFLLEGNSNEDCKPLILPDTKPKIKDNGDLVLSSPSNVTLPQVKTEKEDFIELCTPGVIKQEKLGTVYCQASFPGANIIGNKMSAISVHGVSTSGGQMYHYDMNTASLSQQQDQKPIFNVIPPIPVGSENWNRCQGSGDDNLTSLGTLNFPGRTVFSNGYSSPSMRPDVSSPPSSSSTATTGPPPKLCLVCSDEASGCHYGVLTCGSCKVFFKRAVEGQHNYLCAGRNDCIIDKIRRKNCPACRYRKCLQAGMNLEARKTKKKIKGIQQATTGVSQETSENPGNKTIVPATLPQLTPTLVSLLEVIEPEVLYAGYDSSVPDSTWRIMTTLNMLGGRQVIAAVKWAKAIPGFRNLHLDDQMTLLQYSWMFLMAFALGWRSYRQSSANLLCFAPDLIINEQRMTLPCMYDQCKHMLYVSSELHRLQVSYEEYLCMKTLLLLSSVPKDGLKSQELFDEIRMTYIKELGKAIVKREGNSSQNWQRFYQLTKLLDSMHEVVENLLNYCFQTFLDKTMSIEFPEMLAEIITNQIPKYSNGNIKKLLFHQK
Assay [5] concerns the target Mitogen-activated protein kinase 10 (Mus musculus) (UniProt Q61831). Description: JNK3 AlphaScreen Assay (AID 530; active = well fitted curve in either direction with a large enough effect, not every such curve was filed as active;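 also: kinase came from lysate of stimulated human HepG2 cells; signal reports phosphorylation of biotinylated GST-cJun 1-79 at Ser73 with 10 µM ATP; % is scaled to controls: 0 for no effect and ±100 for the full control effect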). An outline of the steps: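 Phosphorylation of biotinylated GST-cJun(1-79) at Ser73 is measured by AlphaScreen proximity luminescence. Enzyme is JNK3 in HepG2 lysates activated with interleukin-1beta and tumor necrosis factor alpha; ATP is 10 uM final.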

Assay [6] deals with Cytochrome P450 3A4 (Homo sapiens) (UniProt P08684). Nature of the assay: qHTS Assay for Inhibitors and Substrates of Cytochrome P450 3A4 (AID 884). Also: potency is read from the fitted curve at half-maximal effect; nearly all actives have a fitted effect of over 50% in size. In a few lines: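 Luminescent readout of luciferin produced by CYP3A4 (20 nM) dealkylation of Luciferin-PPXE, 25 uM (its KM). NADPH-driven reaction ran 60 min at RT after 10 min compound preincubation; data scaled to 57 uM ketoconazole as 100% inhibition.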
Cytochrome P450 3A4 (Homo sapiens), sequence (P08684 whole entry, looked up): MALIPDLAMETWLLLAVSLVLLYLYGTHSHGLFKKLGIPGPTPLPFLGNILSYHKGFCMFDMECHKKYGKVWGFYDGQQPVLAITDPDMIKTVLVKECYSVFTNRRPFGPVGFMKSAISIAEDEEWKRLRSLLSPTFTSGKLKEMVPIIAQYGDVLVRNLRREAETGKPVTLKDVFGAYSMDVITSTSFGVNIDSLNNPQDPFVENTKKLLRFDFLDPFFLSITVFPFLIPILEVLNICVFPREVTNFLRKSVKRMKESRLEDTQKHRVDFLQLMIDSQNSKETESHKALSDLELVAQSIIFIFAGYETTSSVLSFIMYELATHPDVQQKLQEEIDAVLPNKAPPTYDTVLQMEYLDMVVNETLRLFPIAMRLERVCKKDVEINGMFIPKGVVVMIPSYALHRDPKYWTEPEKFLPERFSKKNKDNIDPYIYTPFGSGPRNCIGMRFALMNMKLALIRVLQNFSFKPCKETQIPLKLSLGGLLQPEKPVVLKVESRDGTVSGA

Assay [7] has the same target. Nature of the assay: qHTS Assay for Activators of Cytochrome P450 3A4 (AID 885). Also: nearly all actives have a fitted effect of over 65% in size. In a few lines:
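Human CYP3A4 dealkylates Luciferin-PPXE to luciferin, which luciferase detection converts to light. Substrate was at its KM (25uM), buffer 200mM KPO4, reaction 60 min at RT.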
Background: qHTS replaces the single test concentration by a dilution series.

Assay [8] is described as follows: qHTS Assay for Lipid Storage Modulators (AID 1519; calls by dose curve). The following applies: Drosophila S3 cells, BODIPY lipid droplet/cell ratio, laser cytometry, cells loaded with oleic acid; for activity change, negative = inhibition: at 57.5 µM (top of the series). An outline of the steps: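 Cells seeded at 5,000 per well were treated with compounds over a concentration series and loaded with oleic acid (400 uM, as added). Lipid droplet fluorescence (488 nm excitation, 500-530 nm channel) was read by laser-scanning cytometry and normalized to 20 uM Triacsin C.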

For assay [9], the target named is Dual specificity protein kinase CLK4 (Homo sapiens) (UniProt Q9HAZ1). Nature of the assay: qHTS Assay for Inhibitors of CDC-like Kinase 4 (ADP-Glo Assay) (AID 1771). Also: nearly all actives have a fitted effect of over 70% in size. Also: potency is read from the fitted curve at half-maximal effect. An outline of the steps: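 Compounds are pin-transferred onto substrate mix (100 uM RS peptide, 1 uM ATP), then 25 nM Clk4 is added. After 1 hr at room temperature, ADP-Glo reagent runs 45 min, detection reagent 30 min, then luminescence is read.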
Dual specificity protein kinase CLK4 (Homo sapiens), sequence (Q9HAZ1 whole entry, looked up): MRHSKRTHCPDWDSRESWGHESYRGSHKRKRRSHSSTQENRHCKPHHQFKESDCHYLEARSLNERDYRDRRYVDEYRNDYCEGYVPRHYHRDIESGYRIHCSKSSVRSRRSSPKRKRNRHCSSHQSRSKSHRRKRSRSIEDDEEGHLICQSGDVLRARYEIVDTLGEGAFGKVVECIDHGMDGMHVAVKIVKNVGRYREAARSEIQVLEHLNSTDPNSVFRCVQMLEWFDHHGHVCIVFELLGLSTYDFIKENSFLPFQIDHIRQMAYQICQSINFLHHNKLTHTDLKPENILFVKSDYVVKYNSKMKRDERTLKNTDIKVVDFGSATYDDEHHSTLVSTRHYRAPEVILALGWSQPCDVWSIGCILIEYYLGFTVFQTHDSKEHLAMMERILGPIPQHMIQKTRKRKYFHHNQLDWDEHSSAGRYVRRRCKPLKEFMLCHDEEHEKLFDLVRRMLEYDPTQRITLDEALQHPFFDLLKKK

Assay [10] shares this target. Nature of the assay: qHTS Assay for Inhibitors of CDC-like Kinase 4 (ADP-FP Assay) (AID 1795). Also: nearly all actives have a fitted effect of over 60% in size. Also: potency is read from the fitted curve at half-maximal effect. In a few lines:
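Recombinant human Clk4 (6.25 nM) phosphorylated RS repeat peptide (100 uM) with 1 uM ATP in Tris pH 7.5/MgCl2/EGTA/DTT/Triton buffer for one hour. ADP was quantified by Transcreener competitive fluorescence polarization against an ADP calibration curve.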

Assay [11] has as its target Ubiquitin carboxyl-terminal hydrolase 1 (Homo sapiens) (UniProt O94782). Nature of the assay: Inhibitors of USP1/UAF1: Pilot qHTS (AID 504865).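 Also: rhodamine fluorescence freed from ubiquitin-rhodamine substrate followed over time; top concentration of the series differs between compounds; % is scaled to controls: 0 for no effect and ±100 for the full control effect; nearly all actives have a fitted effect of over 35% in size.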 In a few lines:
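USP1/UAF1 complex (1nM) preincubated with compound 15 min at room temperature, then Ub-Rho substrate (150nM final) added. Fluorescence read kinetically at 480/540 nm, 6 reads every 60 seconds. Buffer: 50mM HEPES pH 7.8, 0.5mM EDTA, 0.1 mg/ml BSA, 1mM TCEP, 0.01% Tween-20.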

Assay [12] can be described thus: Primary qHTS for small molecule stabilizers of the endoplasmic reticulum resident proteome: Secreted ER Calcium Modulated Protein (SERCaMP) assay (AID 1508630). Also: % is scaled to controls: 0 for no effect and ±100 for the full control effect. In a few lines: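 The SH-SY5Y reporter protocol was run at 3 concentrations up to 38.3 uM (primary) or 11 concentrations (follow-up): 16 h compound, 100 nM thapsigargin for 4 h, then extracellular luciferase luminescence.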

Assay [13] can be described thus: AP1 Signaling Pathway (AID 357; active = well fitted curve in either direction with a large enough effect, not every such curve was filed as active; also: % is scaled to controls: 0 for no effect and ±100 for the full control effect). The note with it: ME-180 AP-1-bla reporter, EGF-induced, beta-lactamase ratio, 5 h; at 7.69 µM (top of the series) unless noted. An outline of the steps: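 ME-180 cells with beta-lactamase reporter under AP-1 response element, stimulated with EC50 EGF; compounds tested in titration series, 5 h at 37 °C. CCF4 substrate added 2.5 h at room temperature; 460/530 nm emission ratio gave %activity and AC50.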

Assay [14] can be described thus: NFAT Signaling Pathway (AID 444; active = well fitted curve in either direction with a large enough effect, not every such curve was filed as active). The note with it: Jurkat NFAT-bla M1, carbachol, beta-lactamase ratio, 5 h; at 7.69 µM (top of the series) unless noted. An outline of the steps: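 Jurkat cells carrying an NFAT-driven β-lactamase reporter and co-transfected muscarinic M1 receptor were treated with compound plus carbachol (1 uM final, an EC50 level) for 5 h at 37 °C. CCF4 loading followed for 1 h at RT; 460/530 nm ratio gave %activity.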

The target in assay [15] is Glucocorticoid receptor (Homo sapiens) (UniProt P04150). Description: GR-EFC Redistribution (AID 451; calls by dose curve; also: potency is read from the fitted curve at half-maximal effect). The note with it: CHO-K1 GR-EFC translocation, beta-gal luminescence, 2 h. In a few lines:
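CHO-K1 cells stably expressing nuclear-localized β-gal enzyme acceptor and GR fused C-terminally to the enzyme donor fragment; ligand-driven nuclear translocation restores β-gal by complementation. Compounds titrated up to 46 uM final, 2 h at 37 °C; luminescence read.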

Assay [16] has as its target 3',5'-cyclic-AMP phosphodiesterase 4B (Homo sapiens) (UniProt Q07343). Nature of the assay: qHTS Assay for Inhibitors of PDE-IV (AID 607; active = well fitted activation curve with a large enough effect in the main read-out, with a control signal flat, not every such curve was filed as active; also: % of control where 0% means no effect). In a few lines: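 HEK293 ACTOne cells with CNG channel (1000/well), endogenous PDE4; membrane potential dye, compounds up to 22.9 uM final. Fluorescence Ex 535/Em 590; RO 20-1724 (100 uM final) as reference.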
Assay [17] in a line: qHTS Assay for Identification of Small Molecule Agonists for Hypoxia Response Element Signaling Pathway (AID 914; active = well fitted activation curve with a large enough effect in the signal ratio, with a control signal flat, not every such curve was filed as active; the % refers to the signal ratio; also: % of control where 0% means no effect). The note with it: ME-180 (cervical carcinoma) HRE-bla reporter, beta-lactamase ratio, CoCl2, 17 h; activation: stronger effect = higher value. An outline of the steps:
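Cells were plated overnight, pin-dosed with compound in a titration series, co-stimulated with EC50 CoCl2 and incubated 17 hours at 37 degrees Celsius. CCF4 substrate was then loaded, and AC50 values came from the 460nm/530nm ratio.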

Setting [18] is: measured here: cell count channel max response.
The mark [19] stands for this setting: measured here: lipid channel max response.

Results filed as inconclusive are left out. Active and inactive are the calls of the source. Unless noted, calls follow the shape of the dose curve; as a rule, active = well fitted curve in the direction sought with a large enough effect; inconclusive = small, poorly fitted or top-dose-only effect, or another doubt; inactive = no such curve, though single readings can be large; an effect the other way counts as inactive or inconclusive. A value given as a limit tells only on which side of the number the result lay.

3',5'-cyclic-AMP phosphodiesterase 4B (Homo sapiens), sequence (Q07343 whole entry, looked up): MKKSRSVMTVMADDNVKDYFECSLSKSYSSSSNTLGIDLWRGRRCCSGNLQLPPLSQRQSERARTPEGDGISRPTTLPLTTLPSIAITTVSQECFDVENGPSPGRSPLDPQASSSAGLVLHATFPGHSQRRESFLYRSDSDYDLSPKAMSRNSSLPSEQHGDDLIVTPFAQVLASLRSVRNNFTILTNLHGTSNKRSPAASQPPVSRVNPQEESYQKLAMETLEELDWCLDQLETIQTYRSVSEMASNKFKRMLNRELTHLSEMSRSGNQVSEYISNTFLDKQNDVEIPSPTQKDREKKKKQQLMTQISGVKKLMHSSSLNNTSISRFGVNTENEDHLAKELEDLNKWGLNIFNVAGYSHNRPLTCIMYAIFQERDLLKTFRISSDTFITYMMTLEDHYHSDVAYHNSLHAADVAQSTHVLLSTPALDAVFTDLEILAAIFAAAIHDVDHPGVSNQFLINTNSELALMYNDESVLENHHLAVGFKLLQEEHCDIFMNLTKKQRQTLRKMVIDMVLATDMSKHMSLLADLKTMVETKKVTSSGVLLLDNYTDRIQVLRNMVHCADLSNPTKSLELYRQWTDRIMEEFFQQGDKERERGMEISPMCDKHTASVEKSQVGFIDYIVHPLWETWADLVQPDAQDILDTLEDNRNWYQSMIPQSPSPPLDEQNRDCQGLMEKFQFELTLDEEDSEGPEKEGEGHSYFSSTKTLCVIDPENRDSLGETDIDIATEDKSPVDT
Cytochrome P450 1A2 (Homo sapiens), sequence (P05177 whole entry, looked up): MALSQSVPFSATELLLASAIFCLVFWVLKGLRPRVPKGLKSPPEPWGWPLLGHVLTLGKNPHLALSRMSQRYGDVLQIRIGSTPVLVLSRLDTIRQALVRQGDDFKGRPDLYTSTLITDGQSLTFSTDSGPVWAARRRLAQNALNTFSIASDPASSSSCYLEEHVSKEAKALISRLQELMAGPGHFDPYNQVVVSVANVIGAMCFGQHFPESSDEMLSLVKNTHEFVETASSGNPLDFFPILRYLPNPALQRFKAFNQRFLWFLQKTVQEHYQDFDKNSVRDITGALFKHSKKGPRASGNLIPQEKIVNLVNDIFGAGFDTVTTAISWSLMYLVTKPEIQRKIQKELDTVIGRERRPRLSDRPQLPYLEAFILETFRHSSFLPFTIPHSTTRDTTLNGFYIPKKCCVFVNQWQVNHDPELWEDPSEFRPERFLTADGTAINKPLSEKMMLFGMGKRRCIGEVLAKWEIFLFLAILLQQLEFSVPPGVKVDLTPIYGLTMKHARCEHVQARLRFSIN
Ubiquitin carboxyl-terminal hydrolase 1 (Homo sapiens), sequence (O94782 whole entry, looked up): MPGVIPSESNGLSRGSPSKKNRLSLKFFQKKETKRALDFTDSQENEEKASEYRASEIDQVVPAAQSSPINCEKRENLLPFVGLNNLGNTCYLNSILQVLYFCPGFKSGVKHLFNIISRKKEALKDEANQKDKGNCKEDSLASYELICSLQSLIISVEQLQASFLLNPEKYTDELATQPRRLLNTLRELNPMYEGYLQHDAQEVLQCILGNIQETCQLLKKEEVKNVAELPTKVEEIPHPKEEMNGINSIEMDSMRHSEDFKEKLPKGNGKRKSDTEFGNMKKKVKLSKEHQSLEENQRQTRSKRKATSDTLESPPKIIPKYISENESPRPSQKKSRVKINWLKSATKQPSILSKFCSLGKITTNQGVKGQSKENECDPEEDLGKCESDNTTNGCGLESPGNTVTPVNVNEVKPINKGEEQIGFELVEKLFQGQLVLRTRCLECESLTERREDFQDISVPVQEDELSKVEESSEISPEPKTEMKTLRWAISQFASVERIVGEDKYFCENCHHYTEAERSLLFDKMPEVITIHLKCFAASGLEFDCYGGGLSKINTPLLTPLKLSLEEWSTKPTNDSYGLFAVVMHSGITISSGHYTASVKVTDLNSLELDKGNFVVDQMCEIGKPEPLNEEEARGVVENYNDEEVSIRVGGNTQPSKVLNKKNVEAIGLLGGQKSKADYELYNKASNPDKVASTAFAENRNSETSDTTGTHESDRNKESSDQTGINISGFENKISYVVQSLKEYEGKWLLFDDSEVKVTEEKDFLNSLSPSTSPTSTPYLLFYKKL
Lysosomal acid glucosylceramidase (Homo sapiens), sequence (P04062 whole entry, looked up): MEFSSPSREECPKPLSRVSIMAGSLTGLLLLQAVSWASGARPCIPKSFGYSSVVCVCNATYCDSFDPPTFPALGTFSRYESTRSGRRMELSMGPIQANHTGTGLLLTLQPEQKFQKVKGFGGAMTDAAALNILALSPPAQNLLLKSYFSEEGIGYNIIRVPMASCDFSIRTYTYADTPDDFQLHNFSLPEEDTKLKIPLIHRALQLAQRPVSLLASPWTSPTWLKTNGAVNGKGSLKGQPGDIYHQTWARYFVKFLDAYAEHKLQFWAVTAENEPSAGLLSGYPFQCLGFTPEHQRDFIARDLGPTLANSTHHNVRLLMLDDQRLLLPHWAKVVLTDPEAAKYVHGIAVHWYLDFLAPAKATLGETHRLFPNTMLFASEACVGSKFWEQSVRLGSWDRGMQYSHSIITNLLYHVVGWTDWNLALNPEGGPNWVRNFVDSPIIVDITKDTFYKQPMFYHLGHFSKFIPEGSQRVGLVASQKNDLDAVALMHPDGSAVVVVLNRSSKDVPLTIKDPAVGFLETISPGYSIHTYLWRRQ

Regarding `c1ccc(CNc2ncnc3ccc(-c4cccnc4)cc23)cc1`, the Potency is > 11.4 µM (inactive) in [1]; 0.126 µM (active) in assay [2]; > 46 µM (inactive) in [4]; 1.26 µM (active) in [6]; 3.16 µM (active) in [9]; 2.24 µM (active) in assay [10]. Also, in assay [3], the activity, negative = inhibition is -1.78% (inactive). In addition, in assay [5], the call was inactive. Further, the Potency result in [7], in assay [11] and in assay [12] was “inactive” throughout. For the same molecule, in [8], the activity change, negative = inhibition is -2.12% (inactive). In addition, the max response in assay [8] (setting [18]) turned out to be 14%; in [8] (setting [19]), 9.68%.
Regarding `O=c1cnc2cnc(Nc3ccccc3)nc2n1Cc1ccc(F)cc1`, the Potency is > 11.4 µM (inactive) in assay [1], 1 µM (active) in assay [2], > 9.22 µM (inactive) in assay [4] and > 46 µM (inactive) in assay [15]. Besides, the results for the activity change, negative = inhibition in [13], in [14] and in assay [8] were -17.4% (inactive), 3.72% (inactive) and 6.15% (inactive), respectively. In addition, the activity, negative = inhibition in assay [3] is -3.92% (inactive). In assay [5], the outcome was inactive. The max response came to 9.12% in assay [8] (setting [18]) and 14.4% in assay [8] (setting [19]). Also, the Potency entry in assay [10], in assay [11] and in [12] was “inactive” throughout.
In the case of `Cn1c(=O)c(-c2cccs2)nc2cnc(OCc3ccccc3)nc21`, the Potency in assay [1] was > 11.4 µM (inactive); in [2], 7.94 µM (active); in [4], > 9.22 µM (inactive); in assay [15], > 46 µM (inactive). The activity change, negative = inhibition in [13] is 16% (inactive); in [14], 22.3% (inactive); in assay [8], 6.88% (inactive). In assay [5], the call was inactive. Also, the Potency result in [16], in [9], in assay [10], in assay [11] and in assay [12] was “inactive” throughout. For the same molecule, the max response is 20.6% in assay [8] (setting [18]) and 29.6% in assay [8] (setting [19]).
`COCCn1c(=O)c(-c2ccccc2)nc2cnc(OC)nc21`: the Potency in assay [1] is > 11.4 µM (inactive); in assay [2] it was 1 µM (active); in assay [4] it was > 9.22 µM (inactive); in assay [15], > 46 µM (inactive). The activity change, negative = inhibition in [13] is -2.69% (inactive); in [14], -14.5% (inactive); in assay [8], 5.61% (inactive). For the same molecule, the activity, negative = inhibition in assay [3] is -12.2% (inactive). For the same molecule, in assay [5], the outcome was inactive. Moreover, the Potency entry in assay [16], in assay [7], in assay [9], in [10], in assay [11] and in assay [12] was “inactive” each time. The values for the max response in assay [8] (setting [18]) and in [8] (setting [19]) were 16.8% and 21.9%, respectively.
On to `Cn1c(=O)c(-c2cccs2)nc2cnc(N3CCOCC3)nc21`, for which the Potency in assay [1] was > 11.4 µM (inactive); in assay [2], 5.01 µM (active); in assay [4] it was > 9.22 µM (inactive); in assay [15], > 46 µM (inactive). Besides, the activity change, negative = inhibition in assay [13] is -14% (inactive); in [14], -9.83% (inactive); in assay [8] it was 5.09% (inactive). The activity, negative = inhibition in assay [3] was -4.84% (inactive). For the same molecule, the outcome in [5] was inactive. For the same molecule, the Potency entry in [16], in [9], in assay [10], in assay [11] and in assay [12] was “inactive” in each case. Further, the activation in assay [17] was 11.8% (inactive). Besides, the results for the max response in [8] (setting [18]) and in assay [8] (setting [19]) were 14.1% and 16.5%, respectively.
Take `CN(Cc1ccco1)c1cc(-c2ccoc2)ncn1`: the Potency in assay [1] was > 11.4 µM (inactive); in assay [4] it was > 46 µM (inactive); in assay [15], > 46 µM (inactive). Also, the activity change, negative = inhibition in assay [13] is -1.97% (inactive); in [8], 6.03% (inactive). The Potency result in [2], in assay [16], in [9], in [10], in assay [11] and in [12] was “inactive” in each case. Also, the activity, negative = inhibition in [3] was 18.1% (inactive). Also, in assay [5], the molecule was classed as inactive. Moreover, the max response in [8] (setting [18]) worked out at 18%; in assay [8] (setting [19]), 23.3%.
